Here are results for 8 compounds from PubChem BioAssay (NCI).

This is part of a sample that, as a whole, favours compounds with a hit. Of some 83,000 tested, about 20% had one in any assay.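 Percent growth is the endpoint: 0 to 100 indicates growth inhibition (40 means 60% inhibition), 0 means no net growth, and negative values indicate cell death.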 Values without a mark were called inactive. Calls of active or inactive are those of the source. Rule for the calls: active = growth percent below 10; inactive = the rest.

Some test systems named below: NCI-H23 lung; NCI-H322M lung; HOP-62 NSCLC; NCI-H460 lung; HOP-92 NSCLC; NCI-H522 lung; A549/ATCC NSCLC; 786-0 renal; COLO 205 colon; DU-145 prostate; K-562 leukemia; MALME-3M melanoma; MDA-MB-231 breast; RXF 393 renal; SF-268 CNS; SF-295 CNS; SF-539 CNS; UACC-257 melanoma; M14 melanoma.
Common to all, as to experiment: NCI-60 one-dose screen, 48 h (100 = growth as untreated, 0 = no growth, -100 = all killed)
Settings in all cases: 10 µM unless noted

As to `C=CN(C(=O)N1CCN(c2cc3c(cc2F)c(=O)c(C(=O)O)cn3C2CC2)CC1)c1nc(-c2ccc(Cl)cc2)cs1`, the growth in the assay on NCI-H23 lung was 67.8%; in the assay on NCI-H322M lung, 69.4%; in the assay with HOP-62 NSCLC it was 69.4%; in the assay with NCI-H460 lung, 23.5%; with HOP-92 NSCLC, 60.1%; in the assay on NCI-H522 lung, 64.7%. Moreover, the growth was 40.7% in the assay with A549/ATCC NSCLC; 82.8% in the assay with 786-0 renal; 84.2% with COLO 205 colon; 81.1% with DU-145 prostate; 47.6% in the assay with K-562 leukemia; 89.9% in the assay on MALME-3M melanoma. Moreover, the growth in the assay on MDA-MB-231 breast is 76.4%; in the assay with RXF 393 renal, 53.3%; with SF-268 CNS it was 44.7%; in the assay on SF-295 CNS it was 58.6%; in the assay on SF-539 CNS it was 67%; in the assay on UACC-257 melanoma, 87.6%. In addition, in the assay with M14 melanoma, the growth was 60.2%.
For `c1ccc2cc(Cn3cc(CSc4nc5ccccc5s4)nn3)ccc2c1`, the growth is 93.2% in the assay on NCI-H23 lung; 97.6% with NCI-H322M lung; 85.7% with HOP-62 NSCLC; 106% in the assay with NCI-H460 lung; 98.7% in the assay with HOP-92 NSCLC; 86.9% with NCI-H522 lung. Also, the growth is 93.4% in the assay on A549/ATCC NSCLC; 101% in the assay with 786-0 renal; 102% in the assay with COLO 205 colon; 109% in the assay with DU-145 prostate; 97.4% in the assay on K-562 leukemia; 97.7% with MALME-3M melanoma. Further, the growth is 89.3% with MDA-MB-231 breast; 98.3% in the assay on RXF 393 renal; 95.8% in the assay on SF-268 CNS; 96.5% with SF-295 CNS; 95.3% in the assay on SF-539 CNS; 99.9% in the assay on UACC-257 melanoma. Moreover, the growth with M14 melanoma is 99.4%.
For `COc1ccc(/C=C/C(c2cc(OC)c(OC)c(OC)c2)n2cncn2)cc1O` (stereo unspecified), the growth in the assay with NCI-H23 lung is 41.5%; with NCI-H322M lung, 54.7%; in the assay on HOP-62 NSCLC it was 22.5%; in the assay with NCI-H460 lung, 13.3%; with HOP-92 NSCLC, 48%; in the assay with NCI-H522 lung it was 13%. Besides, the growth with A549/ATCC NSCLC was 40.1%; in the assay with 786-0 renal it was 23.3%; in the assay with COLO 205 colon it was 60.6%; in the assay with DU-145 prostate, 21%; in the assay on K-562 leukemia it was 8.05% (active); with MALME-3M melanoma it was 54.4%. Moreover, the growth in the assay with MDA-MB-231 breast was 45.5%; with RXF 393 renal, -16.9% (active); with SF-268 CNS it was 54.1%; with SF-295 CNS it was 1.43% (active); with SF-539 CNS, -4.58% (active); in the assay with UACC-257 melanoma, 55.6%.
Turning to `O=S(=O)(NCCNc1nccc(-c2c(-c3ccc(F)c(O)c3)nc3sccn23)n1)c1ccc(Cl)cc1`, the growth in the assay on NCI-H23 lung was 42.1%; in the assay on NCI-H322M lung, 55.8%; with HOP-62 NSCLC, 60.2%; in the assay on NCI-H460 lung, 27%; in the assay with HOP-92 NSCLC it was 45%; in the assay with NCI-H522 lung it was 22.2%. The growth is 25.7% in the assay with A549/ATCC NSCLC; 38.3% in the assay on 786-0 renal; 17.6% in the assay with COLO 205 colon; 44% with DU-145 prostate; 15.7% in the assay with K-562 leukemia; 20.6% in the assay on MALME-3M melanoma. Further, the growth in the assay on MDA-MB-231 breast is 50.1%; with RXF 393 renal, 25%; with SF-268 CNS it was 32.3%; with SF-295 CNS it was 29.5%; with SF-539 CNS it was 43%; in the assay on UACC-257 melanoma, 32.9%. Besides, the growth in the assay with M14 melanoma is 27.5%.
As to `CCOC(=O)C/C(=N\Nc1cc(=O)[nH]c2ccc(OC)cc12)C(=O)OCC`, the growth in the assay with NCI-H23 lung is 99.4%; in the assay on NCI-H322M lung, 94.9%; in the assay on HOP-62 NSCLC, 105%; in the assay on NCI-H460 lung it was 100%; with HOP-92 NSCLC, 87.2%; in the assay on NCI-H522 lung, 109%. Also, the growth is 105% with A549/ATCC NSCLC; 107% with 786-0 renal; 114% with COLO 205 colon; 99.6% with DU-145 prostate; 89.3% in the assay on K-562 leukemia; 104% in the assay with MALME-3M melanoma. In addition, the growth in the assay on MDA-MB-231 breast was 98.4%; with RXF 393 renal it was 96.4%; in the assay on SF-268 CNS, 98%; in the assay on SF-295 CNS, 101%; in the assay on SF-539 CNS it was 90.9%; in the assay with UACC-257 melanoma it was 108%. In addition, the growth in the assay on M14 melanoma was 102%.
For `O=C(/C=C/C12c3ccccc3C(c3ccccc31)C1C(=O)NC(=O)C12)c1ccc(Cl)cc1Cl` (stereo unspecified), the growth with NCI-H23 lung is 32.9%; in the assay on NCI-H322M lung it was 41.4%; with HOP-62 NSCLC, 21%; in the assay on NCI-H460 lung, 8.61% (active); with HOP-92 NSCLC, 37.6%; in the assay on NCI-H522 lung, 9.1% (active). The growth in the assay on A549/ATCC NSCLC is 37.4%; in the assay with 786-0 renal, 19.1%; in the assay with COLO 205 colon, -8.3% (active); in the assay on DU-145 prostate, 23%; in the assay with K-562 leukemia, 7.41% (active); in the assay on MALME-3M melanoma, 48.2%. Also, the growth was 19.3% in the assay on MDA-MB-231 breast; -4.59% (active) in the assay with RXF 393 renal; 33.3% in the assay on SF-268 CNS; 40.8% with SF-295 CNS; 39.4% with SF-539 CNS; 41% in the assay on UACC-257 melanoma. Besides, the growth in the assay on M14 melanoma is 24.4%.
For `C/C(=C(\c1ccc(OCCN2CCCCCC2)cc1)c1ccc(OC(=O)c2ccccc2)cc1)c1ccc(Cl)cc1`, the growth with NCI-H23 lung is 46.7%; in the assay on NCI-H322M lung it was 71.7%; in the assay with HOP-62 NSCLC, 71.7%; in the assay with NCI-H460 lung, 3.62% (active); in the assay with HOP-92 NSCLC it was 56.2%; in the assay on NCI-H522 lung, 51%. Also, the growth with A549/ATCC NSCLC was 39.1%; in the assay with 786-0 renal, 21.8%; in the assay on COLO 205 colon it was 4.38% (active); in the assay with DU-145 prostate, 66.1%; with K-562 leukemia, -4.61% (active); in the assay on MALME-3M melanoma, 17.3%. Besides, the growth with MDA-MB-231 breast is 51.1%; with RXF 393 renal, 19%; with SF-268 CNS it was 43.1%; in the assay on SF-295 CNS it was 44.4%; in the assay with SF-539 CNS, 58.5%; with UACC-257 melanoma it was -7.06% (active). Moreover, in the assay on M14 melanoma, the growth is 0.53% (active).
In the case of `CCN1CCN(CCNc2nccc(-c3c(-c4ccc(F)c(O)c4)nc4occn34)n2)S1(=O)=O`, the growth is 14% in the assay on NCI-H23 lung; 64.3% in the assay with NCI-H322M lung; 33.7% with HOP-62 NSCLC; 34.9% in the assay on NCI-H460 lung; 68.5% with HOP-92 NSCLC; -3.38% (active) with NCI-H522 lung. Further, the growth was 23% with A549/ATCC NSCLC; 56.7% in the assay with 786-0 renal; 29% in the assay on COLO 205 colon; 26.8% in the assay on DU-145 prostate; 10.3% with K-562 leukemia; 26.4% in the assay with MALME-3M melanoma. The growth in the assay with MDA-MB-231 breast is 73.2%; in the assay on RXF 393 renal, 25.8%; in the assay with SF-268 CNS, 28%; in the assay with SF-295 CNS it was 28.9%; in the assay with SF-539 CNS it was 75.9%; in the assay on UACC-257 melanoma it was 43.6%. In the assay on M14 melanoma, the growth was 21.6%.
